Paper PMC5540273 (PLoS ONE, 2017)

Assays:
Conditions in all cases: concentration: 1 μM, replicates: in singlicate; n = 1
[1] = test system: IRAK1
[2] = test system: IRAK3
[3] = test system: IRAK4
[4] = test system: ITK
[5] = test system: JAK1(JH1domain-catalytic)
[6] = test system: JAK1(JH2domain-pseudokinase)
[7] = test system: JAK2(JH1domain-catalytic)
[8] = test system: JAK3(JH1domain-catalytic)
[9] = test system: T1, JNK1
T1 construct: gene MAPK8

[10] = test system: T2, JNK2
T2 construct: gene MAPK9
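Also: KINOMEscan kinase panel screen.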

`COc1ccc(Nc2nccc(N3CCC(NC(=O)C(C)c4ccc(Cl)cc4)CC3)n2)cc1` (centres unmarked) [GSK1379812] was tested, and the “%Inh” value [1] was 6%, the “%Inh” value [2] was 18% and the “%Inh” value [3] was 0%. The “%Inh” value [4] was 22%, the “%Inh” value [5] was 26% and the “%Inh” value [6] was 6%. For the same molecule, the “%Inh” value [7] was 0%, the “%Inh” value [8] was 0% and the “%Inh” value [9] was 1%. The “%Inh” value [10] was 14%.

With `CN1c2ccc(-c3ccc(C(N)=O)cc3)cc2-c2[nH]ncc2S1(=O)=O` the “%Inh” value [1] was 0%, the “%Inh” value [2] was 10% and the “%Inh” value [3] was 0%. The “%Inh” value [4] was 0%, the “%Inh” value [5] was 0% and the “%Inh” value [6] was 37%. For the same molecule, the “%Inh” value [7] was 27%, the “%Inh” value [8] was 0% and the “%Inh” value [9] was 0%. For the same molecule, the “%Inh” value [10] was 0%.

For `COc1nccc(-c2c(-c3ccc(F)cc3)ncn2CCCN2CCOCC2)n1` [SB-282852], the “%Inh” value [1] was 3%, the “%Inh” value [2] was 0% and the “%Inh” value [3] was 0%. For the same molecule, the “%Inh” value [4] was 53%, the “%Inh” value [5] was 36% and the “%Inh” value [6] was 0%. For the same molecule, the “%Inh” value [7] was 4%, the “%Inh” value [8] was 12% and the “%Inh” value [9] was 41%. For the same molecule, the “%Inh” value [10] was 61%.

In the case of `CNCc1ccc2nc(NC(=O)c3ccc(C(C)(C)C)cc3)cn2c1`, the “%Inh” value [1] is reported as 13%, the “%Inh” value [2] is reported as 0% and the “%Inh” value [3] is reported as 0%. For the same molecule, the “%Inh” value [4] was 0%, the “%Inh” value [5] was 0% and the “%Inh” value [6] was 17%. For the same molecule, the “%Inh” value [7] was 3%, the “%Inh” value [8] was 3% and the “%Inh” value [9] was 18%. The “%Inh” value [10] was 6%.

`O=c1cc(N2CCOCC2)nc2n(Cc3ccccc3F)ccn12` [GSK2297428] was tested, and the “%Inh” value [1] was 0%, the “%Inh” value [2] was 0% and the “%Inh” value [3] was 0%. The “%Inh” value [4] was 15%, the “%Inh” value [5] was 10% and the “%Inh” value [6] was 0%. The “%Inh” value [7] was 0%, the “%Inh” value [8] was 0% and the “%Inh” value [9] was 1%. For the same molecule, the “%Inh” value [10] was 11%.
